Hit rate of the full screen: of about 69,000 compounds, about 8,600 (12%) showed an effect of 50% or more. The list comes from a sample in which strong results are over-represented; it also holds similar structures and randomly drawn compounds.

This note sets out measurements from ChEMBL document CHEMBL4513216, “Probing the Open Global Health Chemical Diversity Library for Multistage-Active Starting Points for Next-Generation Antimalarials” (ACS Infect Dis, 2020).

For this test, the system named is Plasmodium berghei. The test is described as follows: Screen against P. berghei liver stage (PbLuc), transformed with Luciferase, at 10uM. It counts as functional, HepG2. The following applies: tested at 10 uM.
With `O=C(CCc1ccccc1)NCC1CCN(Cc2ccccc2)CC1`, the INHIBITION is 54.2%. `CCc1csc(C2CCCN(C(=O)c3cc(Cl)c[nH]3)C2)n1` (stereo not given): the INHIBITION came to 11.9%.

Turning to `COc1nccc(N2CC[C@@H](N3CCN(C)CC3)[C@H](O)C2)c1C#N`, the INHIBITION is reported as -3.77%. In the case of `O=C1CC(NCc2ccc(OC(F)F)cc2)CN1Cc1cccc(F)c1` (stereo not given), the INHIBITION is reported as 0.38%. With `O=C(NCCc1nncn1C1CC1)c1cc2ccccn2c1`, the INHIBITION was -22.3%. As to `Cc1cccc(C(=O)NCc2ccc(N3CCCCCC3)nc2)n1`, the INHIBITION is 87.3%. For the molecule `CCOc1ccc(NC(=O)c2cc3c([nH]c2=O)CCC3)cc1`, the INHIBITION was -29.6%. `Cn1cc(-c2nc(CN3CCN(c4nccs4)CC3)cs2)cn1`: the INHIBITION was 42.7%. In the case of `NCCSc1nccc(-c2cnc(C3CC3)nc2-c2ccco2)n1`, the INHIBITION is 75.3%. Turning to `Cc1cn2nc(N3CCCCC3Cn3cccn3)sc2n1` (stereo not given), the INHIBITION was 11.6%.

Take `Cc1nnc(C[C@@H]2COC[C@H]3CN(C(=O)C4=CCCC4)C[C@@H]23)o1`: the INHIBITION was determined as 36.4%.

As for `Cc1ncccc1NC(=O)[C@H]1C[C@@H]2CCN(Cc3ccsc3)C[C@H]2O1`, the INHIBITION was determined as 75.4%.

As to `COCc1ncc(CN2CCC(Oc3ccccc3C)CC2)cn1`, the INHIBITION is given as 26.8%. In the case of `O=C(Cc1ccsc1)N1CCC(c2noc(-c3ccncc3)n2)CC1`, the INHIBITION is given as -0.902%. On to `O=C1c2cc(Br)cc(Br)c2OCC1(CN1CCCC1)CN1CCCC1`, for which the INHIBITION turned out to be 59%. Turning to `O=C(NCCn1ccnc1)N1CCN(Cc2ccsc2)CC1`, the INHIBITION is given as 19.5%. With `Cc1noc(C)c1CN1Cc2cn(C)nc2C(COCC2CC2)C1` (stereo not given) the figure was 48.6%; with `Cc1nn(CC(=O)NCCc2ccncc2)c(=O)n1Cc1ccccc1`, -45%. Consider `O=C(CN1CC(c2nc(-c3ccco3)no2)C1)NCCc1ccccc1`, for which the INHIBITION is given as -63.6%. On to `COC(=O)c1cccc(CN(C)C(C)c2ccccn2)c1` (stereo not given), for which the INHIBITION was 14.8%. `CCc1c(O)nc2nc(N3CCOCC3)nn2c1C`: the INHIBITION turned out to be 11%. Consider `CCc1ccc(C2COCCN2C(=O)NCc2cccc(C#N)c2)o1` (stereo not given), for which the INHIBITION came to -92.8%.

Take `Cc1ccc(CN2CCC3(CCN(Cc4ccncc4)CC3)CC2)cc1`: the INHIBITION is recorded as 33%. Consider `O=C(NCCn1ccnc1)N1CCCC1c1cccs1` (stereo not given), for which the INHIBITION is 7.333%. `CCN1C[C@H]2C3(CCN(S(=O)(=O)CC)CC3)CC[C@@]2(C(=O)N(C)C)C1`: the INHIBITION worked out at 13.7%. With `CNC(=O)N1CCC(=Cc2ccccc2)CC1` the figure was -27.4%. For `O=C(CN1CC(c2nc(C3CC3)no2)C1)NCc1ccc(F)cc1`, the INHIBITION stood at -50.7%.

For the molecule `Cn1cccc1C(=O)N1CCC2(CCCN(CC3CCC3)C2=O)C1` (stereo not given), the INHIBITION is given as 53.6%. Take `COC(=O)CNC(=O)c1nc(Br)sc1C(C)C`: the INHIBITION was 45.3%. Regarding `CCCn1c(N2CCCCC2)nc2c(C)nn(C)c2c1=O`, the INHIBITION was 35.9%. With `CC1=N[C@@]2(CC[C@@H]3CN(S(=O)(=O)CC(C)C)C[C@@H]32)C(=O)N1CC(C)C` the figure was 40.4%; with `CC(C)Cc1ncc2c(n1)CN(c1nc3ccccc3cc1CO)C2`, 33.9%. For the molecule `CS(=O)(=O)N1CCN(Cc2csc(-c3ncccn3)n2)CC1`, the INHIBITION stood at 56.8%. Consider `N#Cc1ccc(OC2CCN(C(=O)c3cncc(Br)c3)CC2)nc1`, for which the INHIBITION came to 54.5%.

In the case of `Cc1nn(C)c(Cl)c1C1CCCN1C(=O)c1ccc(N(C)C)nn1` (stereo not given), the INHIBITION was 53.8%. Regarding `CN(C)c1ccnc(C2CCCN2)n1` (stereo not given), the INHIBITION stood at 10.45%. As for `CCNC(=O)[C@@H]1CCCN1[C@@H](C(=O)NC)c1ccccc1`, the INHIBITION was determined as -1.12%. With `O=C(Cc1ccc2c(c1)CCC2)N1CCN(c2cnccn2)CC1` the figure was -46.4%; with `CC(C)(C)c1nc(CN2CCC(N3CCCCC3)CC2)no1`, 56.3%.

In the case of `COc1ccccc1OCC(=O)NS(=O)(=O)c1ccc(C)s1`, the INHIBITION is reported as 25.1%. With `Cn1cc2c(n1)C(CNCc1ccco1)OCC2` (stereo not given) the figure was 15.4%; with `COc1cccc(C(=O)C2CCCN(c3nccc(N)n3)C2)c1` (stereo not given), 43%; with `Cc1ncncc1C(=O)N1CCCC1c1c(C)nn(C)c1Cl` (stereo not given), 1.78%. With `CCCC(=O)N1CCCCC1c1nc(N(C)C)ncc1-c1cc(C)no1` (stereo not given) the figure was 23.1%. For `CN(C(=O)C1CCN(Cc2cnc3ccccn23)CC1)c1ccccc1`, the INHIBITION was determined as 58.2%.

Consider `COCc1cn(C2CCN(Cc3ccc(Cl)s3)CC2)nn1`, for which the INHIBITION turned out to be 5.23%.

As for `CCN(Cc1ccc(F)cc1Cl)C1CCS(=O)(=O)C1` (stereo not given), the INHIBITION is 21.6%. As for `CC(C)NC(=O)C1CCc2nnc(C(C)(C)C)n21` (stereo not given), the INHIBITION came out at -15.5%. Take `Cn1cnnc1C1CCCN(C(=O)c2cc(-c3ccccc3)on2)C1` (stereo not given): the INHIBITION was determined as 60%.

As for `Cc1cccc(CN2C[C@@H]3CN(Cc4ccoc4)CCO[C@@H]3C2)n1`, the INHIBITION is recorded as 23.3%. With `COc1ccc(NC(=O)C(C)(C)C)cc1OCc1cccnc1` the figure was 43.4%; with `CNC(=O)NC(=O)CCSCc1cc(Cl)cc2cccnc12`, -51.1%.

In the case of `COc1cccc2c(=O)n(Cc3cccnc3)cnc12`, the INHIBITION came out at -20%.

Turning to `Cc1ccc(F)c(-n2nnc(C(=O)O)c2-c2ccncc2)c1`, the INHIBITION was 7.9%. As for `CC(=O)c1c(C)nn(S(=O)(=O)c2ccccc2)c1C`, the INHIBITION turned out to be 49.3%.
